Results as given in PubChem BioAssay (NCI).
About 83,000 compounds went through this panel and 20% of them were active in at least one assay; those are over-represented in the sample as a whole.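 Percent growth is the endpoint: 0 to 100 indicates growth inhibition (40 means 60% inhibition), 0 means no net growth, and negative values indicate cell death.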 Active and inactive are the calls of the source. Rule for the calls: active = growth percent below 10; inactive = the rest.

Assays:
Assay in all cases: NCI-60 one-dose screen, 48 h (100 = growth as untreated, 0 = no growth, -100 = all killed)
Conditions in all cases: 10 µM unless noted
HCT-15 colon = system: HCT-15 colon
HT29 colon = system: HT29 colon
SNB-75 CNS = system: SNB-75 CNS
SNB-19 CNS = system: SNB-19 CNS
U251 CNS = system: U251 CNS
PC-3 prostate = system: PC-3 prostate
SK-MEL-5 melanoma = system: SK-MEL-5 melanoma
UACC-62 melanoma = system: UACC-62 melanoma
LOX IMVI melanoma = system: LOX IMVI melanoma
SK-MEL-28 melanoma = system: SK-MEL-28 melanoma
SK-MEL-2 melanoma = system: SK-MEL-2 melanoma
EKVX NSCLC = system: EKVX NSCLC
SN12C renal = system: SN12C renal
UO-31 renal = system: UO-31 renal
TK-10 renal = system: TK-10 renal
ACHN renal = system: ACHN renal
CAKI-1 renal = system: CAKI-1 renal
A498 renal = system: A498 renal
CCRF-CEM leukemia = system: CCRF-CEM leukemia
MOLT-4 leukemia = system: MOLT-4 leukemia

Measured: growth

C=C(C)[C@@H]1CC[C@]2(C(=O)Nc3ccccn3)CC[C@]3(C)[C@H](CC[C@@H]4[C@@]5(C)CCCNC(C)(C)[C@@H]5CC[C@]43C)[C@@H]12
active: HT29 colon 4.13% | SK-MEL-5 melanoma -96.5% | CCRF-CEM leukemia 9.61% | MOLT-4 leukemia -0.121%
inactive: HCT-15 colon 13.1% | SNB-75 CNS 33.4% | SNB-19 CNS 25% | U251 CNS 10.4% | PC-3 prostate 17.3% | UACC-62 melanoma 36.1% | LOX IMVI melanoma 10.9% | SK-MEL-28 melanoma 31.9% | SK-MEL-2 melanoma 41.2% | EKVX NSCLC 25.3% | SN12C renal 20.8% | UO-31 renal 55.9% | TK-10 renal 28.4% | ACHN renal 33.4% | CAKI-1 renal 34.8% | A498 renal 18.9%

COc1cc(-c2cc(-c3ccc(Nc4nc(Nc5ccc(Cl)cc5)nc(Nc5ccc(Cl)cc5)n4)cc3)no2)cc(OC)c1OC
active: MOLT-4 leukemia -10.3%
inactive: HCT-15 colon 81.2% | HT29 colon 78.8% | SNB-75 CNS 74.6% | SNB-19 CNS 81.6% | U251 CNS 73.4% | PC-3 prostate 60.1% | SK-MEL-5 melanoma 61.2% | UACC-62 melanoma 82.1% | LOX IMVI melanoma 73.3% | SK-MEL-28 melanoma 88% | SK-MEL-2 melanoma 55.2% | EKVX NSCLC 67.1% | SN12C renal 106% | UO-31 renal 61.6% | TK-10 renal 108% | ACHN renal 78.9% | CAKI-1 renal 75.4% | A498 renal 68.3%

C=C(C)[C@@H]1CC[C@]2(CO)CC[C@]3(C)[C@H](CC[C@@H]4[C@@](C)(CCCN)[C@H](C(=C)C)CC[C@]43C)[C@@H]12
active: HCT-15 colon -81.7% | HT29 colon -54.4% | SNB-75 CNS -91.9% | SNB-19 CNS 1.21% | U251 CNS -88.6% | PC-3 prostate 0.447% | SK-MEL-5 melanoma -87.5% | UACC-62 melanoma -88.6% | LOX IMVI melanoma -97.8% | SK-MEL-28 melanoma -98.3% | SK-MEL-2 melanoma -61.6% | EKVX NSCLC -12.9% | SN12C renal -97.6% | UO-31 renal -43.4% | TK-10 renal -62.9% | ACHN renal -100% | CAKI-1 renal -54.9% | A498 renal -85.7% | CCRF-CEM leukemia -16% | MOLT-4 leukemia -32.4%

CC(C)CCC[C@@H](C)[C@H]1CC[C@H]2[C@@H]3CC=C4c5sc(Nc6cc(C(F)(F)F)cc(C(F)(F)F)c6)nc5CC[C@]4(C)[C@H]3CC[C@]12C
inactive: HCT-15 colon 101% | HT29 colon 110% | SNB-75 CNS 95.5% | SNB-19 CNS 98.6% | U251 CNS 96% | PC-3 prostate 92.8% | SK-MEL-5 melanoma 100% | UACC-62 melanoma 94.5% | LOX IMVI melanoma 96.8% | SK-MEL-28 melanoma 113% | SK-MEL-2 melanoma 124% | EKVX NSCLC 97% | SN12C renal 92.3% | UO-31 renal 73.4% | TK-10 renal 119% | ACHN renal 106% | CAKI-1 renal 85.6% | A498 renal 123% | CCRF-CEM leukemia 107% | MOLT-4 leukemia 103%

[N-]=[N+]=NCC1OC(n2cnc3c(NC(=O)Nc4ccccc4)ncnc32)C2OC(=O)CC12 (centres undefined)
inactive: HCT-15 colon 91.2% | HT29 colon 109% | SNB-75 CNS 93.7% | SNB-19 CNS 106% | U251 CNS 110% | PC-3 prostate 97.4% | SK-MEL-5 melanoma 106% | UACC-62 melanoma 107% | LOX IMVI melanoma 93.2% | SK-MEL-28 melanoma 118% | SK-MEL-2 melanoma 90.7% | EKVX NSCLC 104% | SN12C renal 118% | UO-31 renal 78.8% | TK-10 renal 101% | ACHN renal 101% | CAKI-1 renal 101% | A498 renal 100% | CCRF-CEM leukemia 91.7% | MOLT-4 leukemia 84.6%

c1cc(OCCN2CCCCCC2)ccc1CNc1ccc2nc(CCC3CCCCC3)[nH]c2c1
inactive: SNB-75 CNS 74.2% | SNB-19 CNS 79.5% | U251 CNS 45.2% | PC-3 prostate 50.5% | UACC-62 melanoma 83.9% | SK-MEL-2 melanoma 75% | EKVX NSCLC 79.8% | SN12C renal 54.7% | UO-31 renal 10.8% | TK-10 renal 88.7% | ACHN renal 80.6% | CAKI-1 renal 42.8% | A498 renal 62.5% | CCRF-CEM leukemia 29.5% | MOLT-4 leukemia 25.5%
active: HCT-15 colon 3.08% | HT29 colon 8.15% | SK-MEL-5 melanoma -86.3% | LOX IMVI melanoma -67.4% | SK-MEL-28 melanoma -8.14%

O=C(CSc1nnnn1-c1ccccc1)Nc1ccc(Oc2ccccc2)cc1
inactive: HCT-15 colon 97.4% | HT29 colon 108% | SNB-75 CNS 101% | SNB-19 CNS 98.8% | U251 CNS 101% | PC-3 prostate 96.1% | SK-MEL-5 melanoma 103% | UACC-62 melanoma 82.3% | LOX IMVI melanoma 104% | SK-MEL-28 melanoma 100% | SK-MEL-2 melanoma 81% | EKVX NSCLC 100% | SN12C renal 88.4% | UO-31 renal 77.2% | TK-10 renal 119% | ACHN renal 99.7% | CAKI-1 renal 107% | A498 renal 103% | CCRF-CEM leukemia 114% | MOLT-4 leukemia 91.7%

CCN(CC)CCOc1ccc(/C(=C(\C)Cc2ccc(OC)cc2)c2ccc(OC(=O)NCc3ccccc3)cc2)cc1
inactive: HCT-15 colon 15.1% | SNB-75 CNS 59.4% | SNB-19 CNS 66.9% | U251 CNS 32.4% | PC-3 prostate 46.2% | SK-MEL-5 melanoma 26.5% | UACC-62 melanoma 34.3% | LOX IMVI melanoma 37.2% | SK-MEL-28 melanoma 38% | SK-MEL-2 melanoma 69.1% | EKVX NSCLC 73% | SN12C renal 74.7% | UO-31 renal 46.3% | TK-10 renal 71.4% | ACHN renal 81.4% | CAKI-1 renal 69.3% | A498 renal 84.8% | CCRF-CEM leukemia 23.1%
active: HT29 colon -34.8% | MOLT-4 leukemia 1.91%

N#Cc1c(-c2ccc(Cl)cc2)nc(NN=Cc2ccc[nH]2)nc1N1CCOCC1
inactive: HCT-15 colon 78.9% | HT29 colon 66.2% | SNB-19 CNS 74.2% | U251 CNS 56.4% | PC-3 prostate 46.6% | SK-MEL-5 melanoma 85.2% | UACC-62 melanoma 88% | LOX IMVI melanoma 87.8% | SK-MEL-28 melanoma 90.8% | SK-MEL-2 melanoma 98.8% | EKVX NSCLC 66% | SN12C renal 40.1% | UO-31 renal 14.8% | TK-10 renal 63.3% | ACHN renal 82.5% | CAKI-1 renal 63.2% | A498 renal 31.7% | CCRF-CEM leukemia 20.8% | MOLT-4 leukemia 17.4%
active: SNB-75 CNS -13.5%

COc1ccc(Nc2ncc(C#N)c(NCCCNC(=O)C3CCC3)n2)cc1
inactive: HCT-15 colon 49.7% | HT29 colon 61.9% | SNB-75 CNS 58.1% | SNB-19 CNS 68.9% | U251 CNS 60.1% | PC-3 prostate 71.9% | SK-MEL-5 melanoma 92% | UACC-62 melanoma 78.1% | LOX IMVI melanoma 32.6% | SK-MEL-28 melanoma 103% | SK-MEL-2 melanoma 80.6% | EKVX NSCLC 87.3% | SN12C renal 35.3% | UO-31 renal 11.1% | TK-10 renal 41.4% | ACHN renal 48.1% | CAKI-1 renal 26.3% | A498 renal 52.8% | CCRF-CEM leukemia 45.5% | MOLT-4 leukemia 34.7%

CN1CCOCCN(C)Cc2ccc3ccc(cc3c2)CN(C)CCOCCN(C)Cc2ccc3ccc(cc3c2)C1
inactive: HCT-15 colon 73.2% | SNB-75 CNS 78.3% | SNB-19 CNS 86.5% | U251 CNS 80.7% | PC-3 prostate 55.5% | SK-MEL-5 melanoma 99.4% | UACC-62 melanoma 104% | LOX IMVI melanoma 93.8% | SK-MEL-28 melanoma 105% | SK-MEL-2 melanoma 114% | EKVX NSCLC 106% | SN12C renal 92.6% | UO-31 renal 80.8% | TK-10 renal 97.4% | ACHN renal 98.5% | CAKI-1 renal 77.7% | A498 renal 79.1% | CCRF-CEM leukemia 56.3% | MOLT-4 leukemia 74%
active: HT29 colon 7.33%

COc1cc([C@@H](CCO)C[C@H](C)c2ccc3ccccc3c2)cc(OC)c1OC
active: SNB-75 CNS -10%
inactive: HCT-15 colon 26.3% | HT29 colon 11.2% | SNB-19 CNS 37.8% | U251 CNS 27.8% | PC-3 prostate 29.7% | SK-MEL-5 melanoma 28% | UACC-62 melanoma 39.2% | LOX IMVI melanoma 39.2% | SK-MEL-28 melanoma 61.8% | SK-MEL-2 melanoma 16.1% | EKVX NSCLC 49.1% | SN12C renal 42.2% | UO-31 renal 44.2% | TK-10 renal 49.3% | ACHN renal 43.6% | CAKI-1 renal 28.8% | A498 renal 25.3% | CCRF-CEM leukemia 21.6% | MOLT-4 leukemia 25.7%

CN(C)CCC(CCN(C)C)(C(=O)O)c1ccccc1
inactive: HCT-15 colon 99.7% | HT29 colon 96.6% | SNB-75 CNS 97.2% | SNB-19 CNS 101% | U251 CNS 102% | PC-3 prostate 92.7% | SK-MEL-5 melanoma 102% | UACC-62 melanoma 103% | LOX IMVI melanoma 106% | SK-MEL-28 melanoma 105% | SK-MEL-2 melanoma 102% | EKVX NSCLC 107% | SN12C renal 98.4% | UO-31 renal 88.3% | TK-10 renal 106% | ACHN renal 98.5% | CAKI-1 renal 95.4% | A498 renal 90.4% | CCRF-CEM leukemia 100% | MOLT-4 leukemia 109%

O=Nc1ccc(NC(=O)Nc2ccc([N+](=O)[O-])cc2)cc1
inactive: HCT-15 colon 83.2% | HT29 colon 100% | SNB-75 CNS 96.4% | SNB-19 CNS 107% | U251 CNS 92.5% | PC-3 prostate 72.2% | SK-MEL-5 melanoma 86.7% | UACC-62 melanoma 76.9% | LOX IMVI melanoma 88.8% | SK-MEL-28 melanoma 108% | SK-MEL-2 melanoma 116% | EKVX NSCLC 96% | SN12C renal 94.9% | UO-31 renal 85.8% | TK-10 renal 99.7% | ACHN renal 94.7% | CAKI-1 renal 97.1% | A498 renal 84% | CCRF-CEM leukemia 68.4% | MOLT-4 leukemia 88.6%

COc1ccc(Oc2ccc(/C=C/C(=O)c3ccc(OC)c(OC)c3)cc2)cc1
active: MOLT-4 leukemia -9.69%
inactive: HCT-15 colon 61.5% | HT29 colon 86% | SNB-75 CNS 72.5% | SNB-19 CNS 85.8% | U251 CNS 68.9% | PC-3 prostate 81.6% | SK-MEL-5 melanoma 75.3% | UACC-62 melanoma 67.5% | LOX IMVI melanoma 53.7% | SK-MEL-28 melanoma 93.7% | SK-MEL-2 melanoma 89% | EKVX NSCLC 79.4% | SN12C renal 86.7% | UO-31 renal 70.9% | TK-10 renal 105% | ACHN renal 92.5% | CAKI-1 renal 85.5% | A498 renal 90.3% | CCRF-CEM leukemia 70.3%
